Results on 28 compounds are retold here after PubChem BioAssay (NCATS).

The target in assay [1] is Aldehyde dehydrogenase, mitochondrial (Homo sapiens) (UniProt P05091). In words: qHTS for Inhibitors of the Aldehyde Dehydrogenase Family (ALDH2) Confirmatory screens (AID 2061303; active = well fitted inhibition curve with a large enough effect; title and protocol of this record describe different tests; note: nearly all actives have a fitted effect of over 45% in size; note: potency is the fitted concentration of half-maximal effect). On the technique in general: In qHTS, concentration-response curves come from the screen itself.
Assay [2] has the same target. The assay can be described thus: qHTS for Inhibitors of the Aldehyde Dehydrogenase Family (ALDH2) Primary screen (AID 2061308). Note: nearly all actives have a fitted effect of over 55% in size. Note: potency is the fitted concentration of half-maximal effect.
Assay [3] deals with Retinaldehyde dehydrogenase 3 (Homo sapiens) (UniProt P47895). In words: qHTS for Inhibitors of the Aldehyde Dehydrogenase Family (ALDH1A3) Confirmatory screens (AID 2061311). Note: nearly all actives have a fitted effect of over 60% in size. Note: potency is the fitted concentration of half-maximal effect.
The target in assay [4] is Retinal dehydrogenase 2 (Homo sapiens) (UniProt O94788). In words: qHTS for Inhibitors of the Aldehyde Dehydrogenase Family (ALDH1A2) Confirmation screens (AID 2061314). Note: nearly all actives have a fitted effect of over 65% in size. Note: potency is the fitted concentration of half-maximal effect.
Assay [5] deals with Retinaldehyde dehydrogenase 3 (Homo sapiens) (UniProt P47895). In words: qHTS for Inhibitors of the Aldehyde Dehydrogenase Family (ALDH1A3) Primary screen (AID 2061315).
Assay [6] concerns the target Aldehyde dehydrogenase 1A1 (Homo sapiens) (UniProt P00352). The assay can be described thus: qHTS for Inhibitors of the Aldehyde Dehydrogenase Family (ALDH1A1) Confirmatory screens (AID 2061316). Note: nearly all actives have a fitted effect of over 65% in size. Note: potency is the fitted concentration of half-maximal effect.
Assay [7] is described as follows: qHTS for Inhibitors of the Aldehyde Dehydrogenase Family (ALDH1A2, ALDH1A3, ALDH2, ALDH3A1) (AID 2061307). Note: test system not described further here; potency is the fitted concentration of half-maximal effect; nearly all actives have a fitted effect of over 50% in size.

Inconclusive results are not listed. Calls of active or inactive are those of the source. Unless noted, calls come from the whole dose curve; as a rule, active = well fitted curve in the direction sought with a large enough effect; inconclusive = small, poorly fitted or top-dose-only effect, or another doubt; inactive = no such curve, though single readings can be large; an effect the other way counts as inactive or inconclusive.

Consider `COc1cccc(-c2no[n+]([O-])c2C#N)c1`, for which the Potency entry in assay [1], in assay [2], in assay [3], in assay [5] and in assay [6] was “inactive” each time. The Potency in assay [4] is 10.1 µM (active).

For the compound `COc1ccc(C2=Nn3c(nnc3-c3ccccc3O)SC2)cc1`, the Potency result in assay [1], in assay [2], in assay [3], in assay [4] and in assay [5] was “inactive” each time.

In the case of `COc1ccc(NC(=O)O[C@@H]2CO[C@H]3[C@@H]2OC[C@@H]3n2nnnc2SCc2ccco2)cc1`, in assay [1], the Potency entry is “inactive”. The results for the Potency in assay [7] and in assay [6] were 12.9 µM (active) and 10.2 µM (active), respectively.

Consider `O=C1c2ccccc2NC(c2ccc(-c3ccccc3F)o2)N1O` (stereo unspecified), for which the Potency in assay [1] is 11.3 µM (active); in assay [2] it was 8.91 µM (active); in assay [4], 25.2 µM (active). In addition, the Potency result in assay [3] and in assay [5] was “inactive” each time.

Turning to `CN1CCN(c2nn3c(=O)c4ccccc4nc3s2)CC1`, the Potency entry in assay [1] and in assay [2] was “inactive” each time. Further, the Potency in assay [3] was 8.96 µM (active).

In the case of `O=C1CCCC2=C1C(c1[nH]ncc1Cl)NC(=NCc1ncc[nH]1)N2` (stereo unspecified), the Potency entry in assay [1], in assay [2], in assay [3], in assay [4], in assay [5] and in assay [6] was “inactive” in each case.

Consider `C#Cc1nc(Nc2cccc(Cl)c2)nc(NC2CCCC2)n1`, for which the Potency was 31.6 µM (active) in assay [1], 14.1 µM (active) in assay [3] and 8.91 µM (active) in assay [4]. Moreover, the Potency entry in assay [2] and in assay [5] was “inactive” each time.

Take `O=C1Nc2ccccc2/C1=C\c1ccc(C(=O)O)cc1`: the Potency entry in assay [1], in assay [2], in assay [3], in assay [4], in assay [5] and in assay [6] was “inactive” throughout.

Regarding `Cc1cnc(-c2ccccc2C(C)C)nc1NCC1CN(c2cccnc2)C1`, the Potency in assay [1] was 11.3 µM (active); in assay [3], 11.3 µM (active); in assay [4], 2.52 µM (active); in assay [6], 8.96 µM (active). Besides, the Potency entry in assay [2] and in assay [5] was “inactive” in each case.

`O=C(Nc1cncc(O)c1)c1cccs1`: the values for the Potency in assay [1], in assay [3] and in assay [4] were 12.7 µM (active), 12.7 µM (active) and 2.25 µM (active), respectively. In addition, the Potency entry in assay [2] and in assay [5] was “inactive” each time.

Take `Cc1cc(C=CC#N)cc(C)c1Nc1nc(Nc2ccc3c(c2)CCC3)c2[nH]cnc2n1`: the Potency entry in assay [1], in assay [2], in assay [3], in assay [4] and in assay [5] was “inactive” in each case.

Consider `COc1cc(O)c(C(CC(=O)N2CCCC(CN3CCCCC3)C2)c2ccc3c(c2)OCO3)c(OC)c1` (stereo unspecified), for which the Potency entry in assay [1] and in assay [2] was “inactive” in each case.

Regarding `Cc1c(P(=O)(c2ccccc2)c2ccccc2)c2ccccc2n1C`, the Potency result in assay [1], in assay [2], in assay [4] and in assay [5] was “inactive” throughout. The figures for the Potency in assay [3] and in assay [6] were 7.12 µM (active) and 10.1 µM (active), respectively.

For `Brc1ccc(-c2csc(N3CCC(c4nn[nH]n4)CC3)n2)cc1`, the Potency entry in assay [1], in assay [2], in assay [3], in assay [4] and in assay [5] was “inactive” each time.

`NC(=O)N1CCN(c2nc(-c3ccc(Br)cc3)cs2)CC1`: the Potency result in assay [1], in assay [2], in assay [3], in assay [4], in assay [5] and in assay [6] was “inactive” throughout.

For the compound `COc1cc(O)c(C(CC(=O)N2CCCC(C(C)C)C2)c2ccc3c(c2)OCO3)c(OC)c1` (stereo unspecified), the Potency result in assay [1], in assay [2], in assay [3], in assay [4] and in assay [5] was “inactive” in each case.

As for `N#CN1CCC(NS(=O)(=O)c2ccc(F)cc2)CC1`, the Potency result in assay [1], in assay [2], in assay [3], in assay [4], in assay [5] and in assay [6] was “inactive” in each case.

For the compound `O=C(/C=C/c1ccc([N+](=O)[O-])o1)Nc1cccc([S+](=O)([O-])Nc2ccccc2F)c1`, the Potency entry in assay [1], in assay [2], in assay [3] and in assay [5] was “inactive” each time. For the same compound, the Potency in assay [4] and in assay [6] was 7.98 µM (active) in each case.

As for `O=C1CC(c2ccccc2)CC2=C1C1(CCCC1)N=C(Nc1nc3ccccc3o1)N2` (stereo unspecified), the Potency entry in assay [1], in assay [2], in assay [3], in assay [4], in assay [5] and in assay [6] was “inactive” each time.

With `Cc1ccc2nc3sc(C(=O)N4CCN(C)CC4)cc3cc2c1`, the Potency result in assay [1] and in assay [2] was “inactive” throughout. Besides, the Potency was 22.5 µM (active) in assay [3] and 10.1 µM (active) in assay [4].

For `Cc1cc(C)nc(NC(=S)N2CCN(c3ccc4nsnc4c3)CC2)c1`, the Potency in assay [1] is 8.96 µM (active); in assay [2], 7.94 µM (active); in assay [3], 1.13 µM (active); in assay [4], 6.34 µM (active); in assay [6], 1.79 µM (active).

On to `Cc1cc(C)nc(NC(=S)N2CCN(c3cncc4ccccc34)CC2)c1`, for which the Potency result in assay [1], in assay [2] and in assay [5] was “inactive” throughout. The figures for the Potency in assay [3] and in assay [6] were 22.5 µM (active) and 5.65 µM (active), respectively.

Turning to `CC(=O)c1ccc(N2CCN(S(=O)(=O)c3ccc4c(c3)n(C)c(=O)n4C)CC2)cc1`, the Potency in assay [1] was 0.316 µM (active); in assay [3], 2.01 µM (active). Besides, the Potency result in assay [2] and in assay [6] was “inactive” each time.

As for `CC(C)(C)Nc1nc(C#N)nc(Nc2ccccc2)n1`, the Potency entry in assay [1], in assay [2], in assay [3], in assay [5] and in assay [6] was “inactive” in each case.

Turning to `COc1ccc(C2Nc3ccccc3C(=O)N2Cc2ccccc2)cc1COc1ccc(C)cc1` (stereo unspecified), the Potency is 3.98 µM (active) in assay [1] and 5.65 µM (active) in assay [4]. Besides, the Potency entry in assay [2] and in assay [5] was “inactive” throughout.

In the case of `NC(=O)C1CCN(c2ncc(-c3cccc(N4CCOCC4)c3)s2)CC1`, the Potency result in assay [1], in assay [2], in assay [3], in assay [4] and in assay [5] was “inactive” in each case. Moreover, the Potency in assay [6] was 6.34 µM (active).

Turning to `COc1ccc([N+](=O)[O-])c(S(=O)(=O)c2ccc(Cl)cc2)n1`, the Potency in assay [1] was 5.04 µM (active); in assay [2] it was 1.78 µM (active); in assay [3], 10 µM (active); in assay [4], 15.8 µM (active); in assay [6], 1.27 µM (active).

Take `N#Cc1cc(C2=Nc3ccc(Br)cc3NC(=O)C2)ccn1`: the Potency entry in assay [1], in assay [2], in assay [3], in assay [4], in assay [5] and in assay [6] was “inactive” throughout.
